A selection: hits, their analogues and other compounds. The true share with any hit is near 1.2%.
KCNH2 WT inh: inhibitors of human wildtype KCNH2 potassium channel; Q12809; U2OS, BacMam KCNH2, thallium flux FluxOr; stronger effect = lower value; activity change, % at 1.84 µM; actives 0.37% (n = 340,000);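 active = maximum activity change below -70%; inconclusive = maximum activity change between -70% and -50%; inactive = maximum activity change above -50%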; note: % is set by controls: 0 for no effect and ±100 for the full control effect
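U2OS cells transduced with wild-type KCNH2 virus are loaded with FluxOr dye for 45 min, and thallium flux is measured in kinetic reads before and after stimulation buffer. Rate constants are normalized to DMSO controls.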
S-ASM inh: blocks human secretory acid sphingomyelinase | Potency, µM (titrated, usually from 57.5 µM), for inactives: top-dose activity change, negative = inhibition, usual class: inhibitors | placental ASM, HMU-PC fluorogenic substrate, 60 min | actives 0.006% (n = 340,000) | P17405; note: potency is the fitted concentration of half-maximal effect
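Fluorogenic HMU-PC substrate (9 uM final) is turned over by placental ASM in 60 min at 37 C after a 10 min compound preincubation. Reaction ended by alkaline stop (pH 10), with fluorescence read at 386/447 nm.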
IDH1 R132H inh: blocks human mutant IDH1 R132H enzyme; AID 602179; actives 0.093% (n = 390,000); IDH1-R132H enzyme, NADPH consumption, diaphorase/resazurin fluorescence; Potency, µM (titrated, usually from 76.6 µM), for inactives: at the highest dose activity change, negative = inhibition, hits mostly inhibitors; note: potency is the fitted concentration of half-maximal effect; % is set by controls: 0 for no effect and ±100 for the full control effect; nearly all actives have a fitted effect of over 65% in size
Target sequence (O75874 whole entry R132H, stated change not applied): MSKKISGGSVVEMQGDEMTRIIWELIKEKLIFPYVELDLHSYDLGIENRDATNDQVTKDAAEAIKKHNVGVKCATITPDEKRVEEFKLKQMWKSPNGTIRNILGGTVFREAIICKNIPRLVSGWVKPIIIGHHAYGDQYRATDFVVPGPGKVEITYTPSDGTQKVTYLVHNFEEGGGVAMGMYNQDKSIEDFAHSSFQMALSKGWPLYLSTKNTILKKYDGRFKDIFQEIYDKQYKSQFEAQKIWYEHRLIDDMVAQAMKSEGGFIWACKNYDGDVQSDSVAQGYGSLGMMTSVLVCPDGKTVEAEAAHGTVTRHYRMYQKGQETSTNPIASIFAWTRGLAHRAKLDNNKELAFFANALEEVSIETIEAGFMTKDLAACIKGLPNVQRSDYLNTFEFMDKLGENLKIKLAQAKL
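IDH1-R132H (0.5 ug/mL dispensed) in pH 7.5 Tris buffer was preincubated 30 min with compound, then given a substrate mix of 0.016 mM NADPH and 2 mM alpha-KG for 80 min at room temperature; remaining NADPH was read by diaphorase/resazurin fluorescence.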
KCNH2 3.1 inh: blocks the human KCNH2 3.1 channel isoform. U2OS KCNH2 3.1, thallium flux FluxOr; stronger effect = lower value. activity change, % (tested at about 1.8 µM). actives 0.95% (n = 340,000). AID 720553;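 active = maximum activity change below -70%; inconclusive = maximum activity change from -70% to -50%; inactive = maximum activity change above -50%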;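 note: thallium influx rate constant from kinetic fluorescence after stimulation buffer; % is set by controls: 0 for no effect and ±100 for the full control effect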
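We transduce U2OS cells with the mutant 3.1 virus, culture them overnight, load FluxOr with Red40 quencher for 45 min, then add stimulation buffer and read kinetically for 2 min to derive a normalized rate constant.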
Apoferritin bind: binds horse apoferritin like a general anesthetic; P02791; apoferritin/1-aminoanthracene competitive binding, fluorescence; Potency, µM (titrated, usually from 77.5 µM), inactives show at the top dose activity change, negative = displacement, usual class: inhibitors; actives 0.074% (n = 350,000); AID 485281; note: potency is the fitted concentration of half-maximal effect; % is set by controls: 0 for no effect and ±100 for the full control effect; nearly all actives have a fitted effect of over 20% in size
Target sequence (P02791 2-175 limits assumed): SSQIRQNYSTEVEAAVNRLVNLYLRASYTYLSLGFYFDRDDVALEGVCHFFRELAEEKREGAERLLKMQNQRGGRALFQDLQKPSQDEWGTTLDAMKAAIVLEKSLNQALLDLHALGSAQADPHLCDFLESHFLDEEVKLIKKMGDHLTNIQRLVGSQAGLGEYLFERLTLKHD
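Horse-spleen apoferritin (10 uM) was mixed with 50% saturated 1-aminoanthracene in PBS, exposed to compounds for 10 min at room temperature, and read for fluorescence (ex 380 nm, em 535 nm). Competitive displacement was fitted with a four-parameter Hill equation.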
The depositor's hits bear a star; [ ] = another dose, or the depositor's remark. Unless noted, calls come from the whole dose curve; as a rule, active = well fitted inhibition curve with a large enough effect; inconclusive = small, poorly fitted or top-dose-only effect; inactive = no such curve, though single readings can be large or run the other way.

Screening COc1ccc(Cl)cc1NC(=O)CN(C)C(=O)CN1C(=O)NC(C)(c2ccc3ccccc3c2)C1=O (centres undefined) returned KCNH2 WT inh -7.1, S-ASM inh -11.6%, IDH1 R132H inh -11.1% and KCNH2 3.1 inh -89.1*.
`Cc1csc(=N)n1-c1ccc(Cl)cc1` gave KCNH2 WT inh -17.3, S-ASM inh 6.4%, IDH1 R132H inh 16.2%, KCNH2 3.1 inh -0.4 and Apoferritin bind 11.2µM*.
CCOC(=O)Cc1csc(N/C(=N/S(=O)(=O)c2cc(Br)ccc2OCC)c2ccccc2)n1 was read as KCNH2 WT inh -261.1*, S-ASM inh -4.0%, IDH1 R132H inh -7.0%, KCNH2 3.1 inh -169.7* and Apoferritin bind -7.7%.
COC(=O)C12CC3(CCC4C5C(C(OCc6ccccc6)C41)C52)OCCO3 (centres undefined) was read as Apoferritin bind 4.5%[15.3 µM].
`O=C(CSCc1ccccc1)NCCc1ccc(F)cc1` gave KCNH2 WT inh -7.9, S-ASM inh 0.9%, IDH1 R132H inh -1.0%, KCNH2 3.1 inh -99.8* and Apoferritin bind -18.3%.
CCOc1ccc(CCNC(=O)Cn2ncc3c([nH]c4ccccc43)c2=O)cc1OCC was read as IDH1 R132H inh 7.7% and Apoferritin bind -10.5%.
Screening CCc1ccc(C(=O)CC2(O)C(=O)N(CCc3ccccc3)c3ccc(Cl)cc32)cc1 (centres undefined) returned IDH1 R132H inh -3.7% and Apoferritin bind -16.6%.
`CS(=O)(=O)c1ccc(Cl)c(NC(=O)CN2CCN(S(=O)(=O)/C=C/c3ccccc3)CC2)c1` gave KCNH2 WT inh 25.8, S-ASM inh -2.5%, IDH1 R132H inh 5.6% and KCNH2 3.1 inh -84.4*.
Screening COc1ccc(OC)c2sc(N3CCN(C(=O)c4ccc5c(c4)CCCC5)CC3)nc12 returned IDH1 R132H inh 2.7% and Apoferritin bind -3.5%.
Screening Fc1ccc(NC(=S)NCc2ccc3c(c2)OCO3)cc1 returned KCNH2 WT inh 2.3, S-ASM inh 1.7%, IDH1 R132H inh 1.4%, KCNH2 3.1 inh -71.3* and Apoferritin bind -12.7%.
For CCN(CC)c1ccc(NC(=O)CN2CCN(CC(=O)Nc3ccc(F)cc3)CC2)cc1 the results were KCNH2 WT inh -74.6*, S-ASM inh 1.9%, IDH1 R132H inh 6.7%, KCNH2 3.1 inh -101.1* and Apoferritin bind -5.4%.
COc1ccc(C(=O)NC2CC2)cc1OC1CCN(Cc2ccccc2O)CC1 was read as KCNH2 WT inh -20.6, S-ASM inh -0.5%, IDH1 R132H inh 4.7%, KCNH2 3.1 inh -48.5 and Apoferritin bind -9.7%.
For CC(C)NC(=O)C12CC3CC(C1)CC(C(=O)NC(C)C)(C3)C2 the results were KCNH2 WT inh 16.3, S-ASM inh 0.3%, IDH1 R132H inh -6.4%, KCNH2 3.1 inh -88.5* and Apoferritin bind -2.7%.
For Cc1ccc(-c2cn3c(n2)sc2cc(C(=O)NCc4cccs4)ccc23)cc1 the results were IDH1 R132H inh 0.0% and Apoferritin bind -7.9%.
N#CC1=C(N)C(C#N)(C#N)C(c2cccnc2)C2CN(C(=O)OCc3ccccc3)CC=C12 (centres undefined) was read as KCNH2 WT inh 1.0, S-ASM inh 61.1%, IDH1 R132H inh 52.1µM*, KCNH2 3.1 inh -6.0 and Apoferritin bind -4.3%.
COc1ccc(C2(c3ccc(OC)cc3)NC(=O)N(CC(=O)Nc3ccc(OC(F)F)cc3)C2=O)cc1 was read as KCNH2 WT inh -82.6*, S-ASM inh -13.5%, IDH1 R132H inh -1.8% and Apoferritin bind 2.0%.
Screening CCOC1(/N=C(\C)NS(=O)(=O)c2ccc(Cl)cc2)C(C)=CC(=O)C=C1C returned KCNH2 WT inh 17.1, S-ASM inh 8.4%, IDH1 R132H inh -1.6%, KCNH2 3.1 inh -98.6* and Apoferritin bind -8.9%.
Cc1ccc(OC(=O)C2c3ccccc3Oc3ccccc32)cc1C was read as KCNH2 WT inh -131.2*, S-ASM inh -1.2%, IDH1 R132H inh -0.4%, KCNH2 3.1 inh -19.6 and Apoferritin bind 33.3%.
`CC1CCc2c(sc3nc(CN4CCN(S(=O)(=O)c5ccccc5[N+](=O)[O-])CC4)[nH]c(=O)c23)C1` (centres undefined) gave KCNH2 WT inh -11.6, IDH1 R132H inh 11.1%, KCNH2 3.1 inh -73.4* and Apoferritin bind -7.1%.
Cc1ccc(NC(=O)Cn2cc(C(=O)C3CCCCC3)c3ccccc32)cc1 was read as Apoferritin bind -3.1%.
`c1ccc2c(c1)CC(N1CCCCC1)c1ccccc1S2` (centres undefined) gave KCNH2 WT inh -7.6, S-ASM inh 1.8%, IDH1 R132H inh 3.3% and KCNH2 3.1 inh 29.2.
For COc1cccc(COc2ccc3ccc(=O)oc3c2)c1 the results were KCNH2 WT inh -4.0, S-ASM inh 1.7%, IDH1 R132H inh -9.4%, KCNH2 3.1 inh -74.5* and Apoferritin bind inconclusive.
Screening CCCCCc1cc(=O)oc2c(C(CCN3CCCC(C)C3)c3ccc(OC)cc3)c(OC)cc(OC)c12 (centres undefined) returned KCNH2 WT inh -114.7*, S-ASM inh -13.4%, IDH1 R132H inh 6.9%, KCNH2 3.1 inh -91.4* and Apoferritin bind -13.4%.
For Cc1cccc(CCN2C(N(C)C)=NC[C@@H]2Cc2ccccc2)c1 the results were KCNH2 WT inh 28.0, S-ASM inh -4.1%, IDH1 R132H inh 1.4% and KCNH2 3.1 inh -48.3.
For Cc1ccc(S(=O)(=O)c2cn(CC(=O)Nc3ccc4c(c3)OCO4)c3ccccc3c2=O)cc1C the results were IDH1 R132H inh 0.2% and Apoferritin bind -14.9%.
O=C1NC[C@H](Cc2ccccc2)N(CC2CCN(CCCC3CCCC3)CC2)C1=O was read as KCNH2 WT inh -130.2*, S-ASM inh -9.0%, IDH1 R132H inh -3.9% and KCNH2 3.1 inh -80.1*.
Screening CCOc1ccc(CNCc2c(C(=O)O)n(Cc3ccccc3C)c3cc(OC)ccc23)cc1OC returned IDH1 R132H inh -16.9% and Apoferritin bind 55.7%.
CCOc1cc(CN2CCCC(CNC(=O)c3ccc(F)cc3)C2)ccc1OC (centres undefined) was read as KCNH2 WT inh 18.5, S-ASM inh 8.1%, IDH1 R132H inh 5.7%, KCNH2 3.1 inh inconclusive and Apoferritin bind 3.8%.
For CC(=O)Nc1ccc(OCC(O)Cn2cccn2)cc1 (centres undefined) the results were KCNH2 WT inh -1.1, S-ASM inh 3.3%, IDH1 R132H inh -9.7%, KCNH2 3.1 inh -200.9* and Apoferritin bind -4.0%.
For Fc1cccc(Cl)c1CSC1=NCCS1 the results were KCNH2 WT inh -7.1, S-ASM inh 2.2%, IDH1 R132H inh 0.0%, KCNH2 3.1 inh -1.4 and Apoferritin bind inconclusive.
`CC(C)(C)OC(=O)N1CCC(c2c(C(=O)NCCN3CCc4ccccc4C3)cnn2-c2ccc(F)cc2)CC1` gave IDH1 R132H inh -4.7% and Apoferritin bind inconclusive.
O=C(Nc1cccc(-c2csc(Nc3ccc(Cl)cc3)n2)c1)c1cccc(C(F)(F)F)c1 was read as KCNH2 WT inh -0.4, S-ASM inh -5.5%, IDH1 R132H inh -3.6%, KCNH2 3.1 inh -77.6* and Apoferritin bind 1.6%.
